# Measurements reported in the supplement of paper PMC8728848.
# This is one part of a sample in which the strongest signals are shown more often than they occur.
# Legend:
# Assay in all cases: glycan array binding signal (z-score within array); higher = stronger binding
# Details in all cases: glycan notation: IUPAC condensed, linker removed
# [1] = tested on: GlcNAc(a1-3)Gal(b1-4)GlcNAc
# Summary of the method: (§1)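 From the Consortium for Functional Glycomics database, 3228 arrays were curated, keeping only those whose protein sequence was available. Binding is given as a within-array Z-score averaged across arrays sharing a protein sequence and across linkers. Negative Z-scores can be read as non-binding.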
# [2] = tested on: GlcNAc(a1-4)Gal(b1-4)GlcNAc(b1-3)Gal(b1-4)[Fuc(a1-3)]GlcNAc(b1-3)Gal(b1-4)[Fuc(a1-3)]GlcNAc
# Summary of the method: as §1
# [3] = tested on: GlcNAc(b1-2)Gal(b1-3)GalNAc
# Summary of the method: as §1
# [4] = tested on: GlcNAc(b1-2)[GlcNAc(b1-4)]Man(a1-3)[GlcNAc(b1-4)][GlcNAc(b1-2)[GlcNAc(b1-6)]Man(a1-6)]Man(b1-4)GlcNAc(b1-4)GlcNAc
# Summary of the method: as §1
# [5] = tested on: GlcNAc(a1-4)Gal(b1-4)GlcNAc(b1-3)Gal(b1-4)GlcNAc
# Summary of the method: as §1
# [6] = tested on: GlcNAc(b1-2)[GlcNAc(b1-4)]Man(a1-3)[GlcNAc(b1-2)Man(a1-6)]Man(b1-4)GlcNAc(b1-4)GlcNAc
# Summary of the method: as §1
# [7] = tested on: GlcNAc(b1-2)Man(a1-3)[GlcNAc(b1-2)Man(a1-6)]Man(b1-4)GlcNAc(b1-4)GlcNAc
# Summary of the method: as §1
# [8] = tested on: GlcNAc(b1-2)Man(a1-3)[GlcNAc(b1-4)][GlcNAc(b1-2)Man(a1-6)]Man(b1-4)GlcNAc(b1-4)[Fuc(a1-6)]GlcNAc
# Summary of the method: as §1
# [9] = tested on: GlcNAc(b1-2)Man(a1-3)[GlcNAc(b1-2)Man(a1-6)]Man(b1-4)GlcNAc(b1-4)[Fuc(a1-6)]GlcNAc
# Summary of the method: as §1
# [10] = tested on: GlcNAc(a1-4)Gal(b1-4)GalNAc
# Summary of the method: as §1
substance,measurement,setting,value
"GspB (Streptococcus gordonii), Q939N5",glycan array binding signal (z-score),[1],2.63
"Wza (Escherichia coli), P0A930",glycan array binding signal (z-score),[2],3.13
"SiiE (Salmonella typhimurium), A0A0H3NVH0",glycan array binding signal (z-score),[3],0.158
same,glycan array binding signal (z-score),[4],-1.05
AgI/II Vhelical-GFP (Streptococcus mutans),glycan array binding signal (z-score),[5],1.06
same,glycan array binding signal (z-score),[6],-0.187
AgI/IIC123-GFP (Streptococcus mutans),glycan array binding signal (z-score),[7],-0.346
LcI (Legionella pneumophila),glycan array binding signal (z-score),[8],-0.447
same,glycan array binding signal (z-score),[4],-0.477
"BambL (Burhholderia ambifaria), Q0B4G1",glycan array binding signal (z-score),[1],-0.316
same,glycan array binding signal (z-score),[5],-0.278
same,glycan array binding signal (z-score),[2],0.185
same,glycan array binding signal (z-score),[9],0.071
same,glycan array binding signal (z-score),[6],-0.291
Epa22,glycan array binding signal (z-score),[10],-0.638
same,glycan array binding signal (z-score),[9],-0.14
